In PubChem BioAssay (EPA / NIEHS) one finds outcome and AC50 data, which are given here for three compounds.

The nature of assay [1]: ATG_CRE_CIS: Attagene CIS-FACTORIAL HepG2 Assay for human cAMP Responsive Element (CRE) binding protein 3 (AID 2282926). Conditions: HepG2 CRE cis-reporter, Attagene multiplexed mRNA; actives raise or lower the signal. The method in brief: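 Human liver HepG2, transient MRTU transfection, 24 h compound exposure. Total RNA → oligo(dT) RT → PCR → 6-FAM primer extension → HpaI cut → CE. Activity called both directions vs DMSO.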

Assay [2] deals with CCAAT/enhancer-binding protein beta (Homo sapiens) (UniProt P17676). As to the kind of experiment: ATG_C_EBP_CIS: Attagene CIS-FACTORIAL HepG2 Assay for human CCAAT/Enhancer Binding Protein (C/EBP) beta (AID 2282927). To be noted: HepG2 Attagene cis-factorial transcription factor reporter; actives raise or lower the signal. The method in brief:
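Transiently transfected HepG2 (MRTU library, endogenous TF-driven promoters); 24 h dosing; total RNA → oligo(dT) RT → PCR → 6-FAM primer extension → HpaI digest → CE; fit bidirectionally vs DMSO.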

Assay [3] can be described thus: ATG_CMV_CIS: Attagene CIS-FACTORIAL HepG2 Assay for human CMV (Internal Marker) (AID 2282928).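 Further: endpoint acts as a background internal control marker rather than a target.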 Conditions: HepG2 CMV promoter reporter, transcription factor profiling; actives raise or lower the signal. An outline of the steps: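 CMV internal-marker background readout in transiently transfected HepG2 cells bearing cis-regulated reporter units. Reporter mRNA is measured 24 h after dosing by RT-PCR and capillary electrophoresis, with bidirectional fitting against DMSO.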

Assay [4] can be described thus: ATG_DR4_LXR_CIS: Attagene CIS-FACTORIAL HepG2 Assay for human Liver X Receptor (LXR), DR4 submotif (AID 2282929). Conditions: HepG2 Attagene DR4 cis-reporter, mRNA transcription; actives raise or lower the signal. An outline of the steps: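 HepG2 cells transiently transfected with cis-promoter-driven multiplexed reporter units (DR4 element) were dosed for 24 h. Reporter mRNA was quantified by RT-PCR, fluorescent primer extension, HpaI digestion and capillary electrophoresis; bidirectional fitting versus DMSO baseline.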

A short description of assay [5]: ATG_AP_1_CIS: Attagene CIS-FACTORIAL HepG2 Assay for human Activator Protein 1 (AP-1) (AID 2282931). To be noted: HepG2 Attagene cis-factorial AP-1 reporter mRNA; actives raise or lower the signal. The method in brief:
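HepG2 cells transiently transfected with cis-element-driven multiplex reporter units; 24 h compound exposure. Reporter mRNA quantified by RT-PCR, FAM-labelled fragments resolved by capillary electrophoresis; bidirectional fit versus DMSO baseline.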

A short description of assay [6]: ATG_AP_2_CIS: Attagene CIS-FACTORIAL HepG2 Assay for human Activator Protein 2 (AP-2) (AID 2282932). To be noted: HepG2 AP-2 cis-reporter, Attagene transcription factor profiling; actives raise or lower the signal. The method in brief:
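Multiplexed mRNA reporter assay in HepG2: cis-regulated units report endogenous factor activity after 24 h treatment. Fluorescence from capillary electrophoresis of RT-PCR products gives the signal, with DMSO as baseline.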

The nature of assay [7]: ATG_BRE_CIS: Attagene CIS-FACTORIAL HepG2 Assay for human Bone Morphogenetic Protein (BMP) Response Element (BRE) (AID 2282933). Conditions: HepG2 BMP response element reporter, Attagene transcription factor profiling; actives raise or lower the signal. The method in brief: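 After a 24 h chemical treatment, transiently transfected HepG2 cells were lysed for RNA; reporter transcripts were quantified by fluorescent RT-PCR and capillary electrophoresis, normalised to DMSO.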

Assay [8] has as its target Transcription factor E2F1 (Homo sapiens) (UniProt Q01094). As to the kind of experiment: ATG_E2F_CIS: Attagene CIS-FACTORIAL HepG2 Assay for human E2F Transcription Factor 1 (AID 2282935). To be noted: HepG2 Attagene cis-reporter, E2F reporter RNA transcripts; actives raise or lower the signal. An outline of the steps: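 Measures reporter transcript levels via RT-PCR with capillary electrophoresis detection in HepG2 cells harboring cis-regulated reporter units; 24 h post-dose; bidirectional curve fitting with DMSO as baseline.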

A short description of assay [9]: ATG_E_Box_CIS: Attagene CIS-FACTORIAL HepG2 Assay for human Enhancer Box (E-box) (AID 2282936). Conditions: HepG2 E-box cis-reporter transcription, actives raise or lower the signal. The method in brief: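 First, HepG2 cells receive multiple cis-regulated reporter constructs by transient transfection. Next, chemicals are applied for 24 h. Finally, reporter mRNA is quantified via RT-PCR and capillary electrophoresis, with DMSO as baseline.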

Assay [10] can be described thus: ATG_M_61_CIS: Attagene CIS-FACTORIAL HepG2 Assay for M61 Transcription Factor (Internal Marker) (AID 2282937). Conditions: HepG2 Attagene CIS-FACTORIAL M61 internal marker reporter; actives raise or lower the signal. The method in brief:
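HepG2 cells transiently transfected with cis-element-driven multiple reporter transcription units, dosed for 24 h. Reporter mRNA measured by RT-PCR, 6-FAM primer-extension labelling, HpaI digestion and capillary electrophoresis; bidirectional fit versus DMSO baseline.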

The nature of assay [11]: ATG_EGR_CIS: Attagene CIS-FACTORIAL HepG2 Assay for human Early Growth Response 1 (EGR1) (AID 2282938). To be noted: HepG2 Attagene CIS-FACTORIAL EGR reporter mRNA; actives raise or lower the signal. The method in brief:
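HepG2 cells transiently transfected with cis-promoter-driven multiplexed reporter transcription units; reporter mRNA measured 24 h after compound dosing by RT-PCR, 6-FAM primer extension, HpaI digestion and capillary electrophoresis. Bidirectional fit versus DMSO baseline.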

Assay [12] in a line: ATG_Ets_CIS: Attagene CIS-FACTORIAL HepG2 Assay for human Erythroblast Transformation Specific (ETS) (AID 2282941). Conditions: HepG2 ETS cis-reporter transcription, actives raise or lower the signal. The method in brief: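 HepG2 cells transfected with multiple cis-regulated reporter units measuring endogenous ETS-driven transcription, 24 h after dosing. Reporter mRNA quantified by RT-PCR with capillary electrophoresis; bidirectional fit relative to DMSO.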

The nature of assay [13]: ATG_FoxO_CIS: Attagene CIS-FACTORIAL HepG2 Assay for human Forkhead box O (FoxO) (AID 2282943). To be noted: HepG2 Attagene cis-reporter, FoxO element, mRNA; actives raise or lower the signal. An outline of the steps:
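Read-out: fluorescence of 6-FAM-labelled reporter cDNA fragments resolved by capillary electrophoresis. Transiently transfected HepG2 cells were dosed for 24 h; activity fitted in both directions relative to DMSO controls.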

Assay [14] is described as follows: ATG_GATA_CIS: Attagene CIS-FACTORIAL HepG2 Assay for human GATA Binding Protein (AID 2282944). To be noted: HepG2 GATA cis-element reporter, Attagene multiplex mRNA; actives raise or lower the signal. An outline of the steps:
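Measures endogenous transcription factor-driven reporter mRNA in HepG2 cells transiently carrying cis-regulated constructs. 24 h dosing; RNA via oligo(dT) reverse transcription, PCR, HpaI digestion, capillary electrophoresis; fitted relative to DMSO.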

The nature of assay [15]: ATG_GLI_CIS: Attagene CIS-FACTORIAL HepG2 Assay for human Zinc Finger Protein GLI1 (AID 2282945). Conditions: HepG2, Attagene cis-factorial reporter mRNA, GLI element; actives raise or lower the signal. An outline of the steps:
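Transiently transfected HepG2 cells report endogenous transcription factor activity via cis-element-driven reporter units. After 24 h compound exposure, reporter mRNA was measured by RT-PCR with capillary electrophoresis; bidirectional fitting against DMSO baseline.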

A short description of assay [16]: ATG_ISRE_CIS: Attagene CIS-FACTORIAL HepG2 Assay for human Interferon Regulatory Factor 1 (IRF1) binding to an Interferon-Stimulated Response Element (ISRE) (AID 2282948). Conditions: HepG2 ISRE cis-reporter (Attagene), mRNA transcription readout; actives raise or lower the signal. An outline of the steps: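 Transiently transfected HepG2 cells carrying cis-element reporter units, dosed 24 hours. Reporter mRNA quantified by RT-PCR, fluorescent primer extension, HpaI digestion and capillary electrophoresis. Bidirectional fitting relative to DMSO.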

Assay [17] is described as follows: ATG_M_32_CIS: Attagene CIS-FACTORIAL HepG2 Assay for M32 Transcription Factor (Internal Marker) (AID 2282949).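 Further: background control marker of the multiplexed CIS panel rather than a real target.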 Conditions: HepG2 Attagene cis-factorial M32 reporter, mRNA; actives raise or lower the signal. The method in brief:
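Following 24 h chemical exposure of HepG2 cells transiently expressing cis-promoter reporter constructs, reporter transcript levels were determined by RT-PCR with fluorescent labelling and capillary electrophoresis, then fitted bidirectionally against DMSO.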

The nature of assay [18]: ATG_M_06_CIS: Attagene CIS-FACTORIAL HepG2 Assay for M06 Transcription Factor (Internal Marker) (AID 2282950). To be noted: HepG2 Attagene CIS-FACTORIAL M06 internal marker reporter; actives raise or lower the signal. An outline of the steps: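 One of many multiplexed endpoints: HepG2 reporter mRNA after 24 h dosing, detected by RT-PCR and capillary electrophoresis fluorescence; gain or loss of signal analysed against DMSO.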

Assay [19] has as its target Paired box protein Pax-6 (Homo sapiens) (UniProt P26367). As to the kind of experiment: ATG_Pax6_CIS: Attagene CIS-FACTORIAL HepG2 Assay for human Paired Box 6 (PAX6) (AID 2282956). To be noted: HepG2 CIS-FACTORIAL PAX6 reporter transcription, RNA readout; actives raise or lower the signal. The method in brief: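 HepG2 cells transiently transfected with cis-promoter-driven multiplexed reporter units sensing endogenous transcription factor activity; 24 h chemical exposure. Reporter mRNA quantified by RT-PCR, 6-FAM labelling, HpaI digestion and capillary electrophoresis; bidirectional fit versus DMSO baseline.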

A short description of assay [20]: ATG_PXRE_CIS: Attagene CIS-FACTORIAL HepG2 Assay for human Pregnane X Receptor Element (PXRE) (AID 2282957). Conditions: HepG2 Attagene CIS-FACTORIAL PXRE reporter, mRNA; actives raise or lower the signal. The method in brief: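 Transfect HepG2 with MRTUs (cis promoter elements); dose chemical, incubate 24 h; isolate RNA, RT with oligo(dT), PCR, 6-FAM label, HpaI cut, CE. Gain/loss fit vs DMSO.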

Molecules are shown by their SMILES. Calls of active or inactive are those of the source. How the source made its calls: active means hit-call score of the fitted dose curve at least 0.9, where 1 is the maximum; inactive means score below 0.9.

CCAAT/enhancer-binding protein beta (Homo sapiens), sequence (P17676 whole entry, looked up): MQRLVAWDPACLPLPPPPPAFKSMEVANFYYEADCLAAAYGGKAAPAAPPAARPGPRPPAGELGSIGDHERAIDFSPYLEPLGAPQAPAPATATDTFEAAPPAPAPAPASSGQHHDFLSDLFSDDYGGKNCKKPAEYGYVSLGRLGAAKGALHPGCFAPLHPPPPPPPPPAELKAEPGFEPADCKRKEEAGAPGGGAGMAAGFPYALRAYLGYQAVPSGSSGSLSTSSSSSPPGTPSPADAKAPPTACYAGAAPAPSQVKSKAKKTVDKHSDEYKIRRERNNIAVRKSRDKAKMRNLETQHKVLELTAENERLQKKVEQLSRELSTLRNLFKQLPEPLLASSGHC
Paired box protein Pax-6 (Homo sapiens), sequence (P26367 whole entry, looked up): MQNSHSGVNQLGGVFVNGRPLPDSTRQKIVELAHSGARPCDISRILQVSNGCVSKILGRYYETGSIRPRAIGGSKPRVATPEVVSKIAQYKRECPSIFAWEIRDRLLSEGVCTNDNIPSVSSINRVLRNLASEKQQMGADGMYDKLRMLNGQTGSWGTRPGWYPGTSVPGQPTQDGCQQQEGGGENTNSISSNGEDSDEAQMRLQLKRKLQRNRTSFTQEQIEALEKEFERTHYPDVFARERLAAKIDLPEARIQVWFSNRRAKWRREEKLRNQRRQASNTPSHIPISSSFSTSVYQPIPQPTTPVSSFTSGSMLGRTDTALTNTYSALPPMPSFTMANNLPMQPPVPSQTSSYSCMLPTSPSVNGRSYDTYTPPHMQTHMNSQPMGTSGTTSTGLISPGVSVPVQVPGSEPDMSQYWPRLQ
Transcription factor E2F1 (Homo sapiens), sequence (Q01094 whole entry, looked up): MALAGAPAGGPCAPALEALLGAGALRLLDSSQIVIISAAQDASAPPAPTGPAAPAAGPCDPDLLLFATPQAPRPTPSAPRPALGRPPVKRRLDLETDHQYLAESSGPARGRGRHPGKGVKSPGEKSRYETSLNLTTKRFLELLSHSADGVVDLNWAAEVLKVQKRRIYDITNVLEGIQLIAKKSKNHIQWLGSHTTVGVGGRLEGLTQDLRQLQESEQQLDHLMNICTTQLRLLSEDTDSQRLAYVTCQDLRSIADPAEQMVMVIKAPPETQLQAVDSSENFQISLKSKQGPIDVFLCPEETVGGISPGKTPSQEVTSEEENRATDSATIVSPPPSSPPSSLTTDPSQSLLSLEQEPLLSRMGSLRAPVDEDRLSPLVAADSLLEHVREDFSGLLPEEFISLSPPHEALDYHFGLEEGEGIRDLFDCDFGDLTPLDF

A word on the AC50: it is the midpoint of the concentration-response curve, whichever way the signal moves. `COC(=O)/C=C\C(=O)OC`: the result in assay [1], in assay [2], in assay [3], in assay [4], in assay [6] and in [7] was inactive. Moreover, the result in assay [8], in assay [9], in [10], in [13], in assay [14] and in assay [15] was inactive. For the same compound, the compound was called inactive in [17], in assay [18] and in assay [19]. The AC50 in assay [5] was 28.1 µM (active); in assay [11], 83.1 µM (active); in assay [12], 100 µM (active); in assay [16] it was 45.8 µM (active); in [20] it was 6.26 µM (active).
With `COC(=O)[C@]1(C)CCC[C@@]2(C)[C@H]1CC=C1C=C(C(C)C)CC[C@@H]12`, the outcome in assay [1], in assay [2], in assay [4], in assay [6], in assay [8] and in assay [9] was inactive. Also, the compound was classed as inactive in assay [10], in [11], in assay [12], in assay [13], in [15] and in assay [16]. Besides, the compound was called inactive in [17], in assay [18] and in [19]. Besides, the AC50 in [3] is 100 µM (active); in assay [5], 62.4 µM (active); in assay [7], 100 µM (active); in [14], 173 µM (active); in assay [20], 3.48 µM (active).
As to `O=C(C(=O)c1ccccc1)c1ccccc1`, the outcome in assay [1], in [2], in assay [3], in assay [4], in [5] and in assay [6] was inactive. The compound was called inactive in assay [7], in assay [8], in assay [9], in assay [10], in assay [11] and in [12]. Further, the compound was classed as inactive in [13], in [14], in assay [15], in assay [16], in [17] and in assay [18]. Also, in assay [19], the compound was called inactive. In addition, in assay [20], the AC50 is 42.8 µM (active).
